# Reference: PMC4336329 (PLoS ONE, 2015)
# In all, about 310,000 compounds went through this assay and about 14,000 (4.5%) showed an effect of 50% or more. The effect is printed as a negative number. The full list was thinned out, with strong results kept by preference.
# Biological target: human ether-à-go-go-related gene (hERG) potassium channel (human, UniProt Q12809)
# Assay: primary screen, population patch clamp on CHO cells stably expressing hERG; higher = less effect of the substance
# 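Note: peak tail current of the secondary pulse compared with the same well before compound.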
# Chain of human ether-à-go-go-related gene (hERG) potassium channel (Q12809 whole entry, looked up): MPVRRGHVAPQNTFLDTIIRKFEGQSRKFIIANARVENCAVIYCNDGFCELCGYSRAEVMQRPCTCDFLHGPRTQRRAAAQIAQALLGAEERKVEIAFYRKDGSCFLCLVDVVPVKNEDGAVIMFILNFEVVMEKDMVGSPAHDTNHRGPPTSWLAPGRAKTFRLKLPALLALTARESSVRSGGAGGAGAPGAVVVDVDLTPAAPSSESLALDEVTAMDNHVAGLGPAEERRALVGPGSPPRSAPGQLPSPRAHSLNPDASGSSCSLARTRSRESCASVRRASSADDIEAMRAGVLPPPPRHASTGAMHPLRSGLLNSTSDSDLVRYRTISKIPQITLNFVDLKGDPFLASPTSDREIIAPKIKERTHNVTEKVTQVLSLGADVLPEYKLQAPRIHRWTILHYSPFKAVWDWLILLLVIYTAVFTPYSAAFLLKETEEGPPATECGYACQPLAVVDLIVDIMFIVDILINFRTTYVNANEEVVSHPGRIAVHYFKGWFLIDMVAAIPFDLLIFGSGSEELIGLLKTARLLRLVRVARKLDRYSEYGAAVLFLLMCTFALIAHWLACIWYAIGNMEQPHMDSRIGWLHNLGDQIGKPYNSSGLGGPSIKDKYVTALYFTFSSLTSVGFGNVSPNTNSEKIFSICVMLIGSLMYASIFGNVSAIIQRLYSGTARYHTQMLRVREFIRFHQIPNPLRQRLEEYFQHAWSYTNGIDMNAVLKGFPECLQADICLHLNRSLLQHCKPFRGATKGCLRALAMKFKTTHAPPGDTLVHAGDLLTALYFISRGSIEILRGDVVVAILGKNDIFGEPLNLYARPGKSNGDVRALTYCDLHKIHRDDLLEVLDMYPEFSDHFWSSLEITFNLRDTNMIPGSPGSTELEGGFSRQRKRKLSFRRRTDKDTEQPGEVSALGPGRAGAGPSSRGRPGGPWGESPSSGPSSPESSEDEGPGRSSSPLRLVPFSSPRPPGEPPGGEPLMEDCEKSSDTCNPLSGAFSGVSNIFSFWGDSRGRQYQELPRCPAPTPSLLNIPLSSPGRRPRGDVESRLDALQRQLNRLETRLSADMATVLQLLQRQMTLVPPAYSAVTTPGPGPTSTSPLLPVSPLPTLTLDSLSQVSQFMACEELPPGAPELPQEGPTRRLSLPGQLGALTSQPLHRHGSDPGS
row,SMILES,"hERG current change (%, negative = inhibition) at 10uM [%]"
1,COc1ccc(S(=O)(=O)N2CCN(Cc3cc(OC)c(OC)cc3OC)CC2)cc1.O=C(O)C(=O)O,-11.5
2,CCOc1cccc(=O)c2c(C)n(Cc3ccccc3)c(C)c12,11.8
3,CC(OC(=O)CCCNC(=O)c1ccc(Cl)cc1)C(=O)N(C)Cc1ccccc1 (stereo not shown),-54.2
4,CCOC(=O)Cn1nc(C)c(NC(=O)COc2ccc(C)c(C)c2)c1C,12.2
5,COC(=O)N1[C@H](C)C=C[C@]1(Cc1ccccc1)C(=O)NCCCNc1ncc(C(F)(F)F)cc1Cl,-10.5
6,Cc1ccc(C)c(NC(=S)N(Cc2cccc(Br)c2)CC2CCC(C(=O)O)CC2)c1 (stereo not shown),2.11
7,O=C(c1cccc([N+](=O)[O-])c1)c1ccc2c(c1)OCCOCCOCCO2,-52.8
8,Cc1ccc(CSCC(=O)Nc2cc(S(=O)(=O)N3CCOCC3)ccc2OC(C)C)cc1,-30.5
9,Cc1cccc(C)c1NC(=O)C[n+]1cc(-c2ccccc2)n2c1CCC2.[Cl-],11.3
10,NC(=O)NN=C1C2CCCC1C(c1ccccc1)NC2c1ccccc1 (stereo not shown),-7.17
11,CC(=O)N1CCN(c2ccc(S(C)(=O)=O)cc2[N+](=O)[O-])CC1,-12.7
12,O=C(NC(=S)Nc1ccccc1C(=O)O)c1cncc(Br)c1,23
13,O=C(CN1C(=O)C2CCCCC2C1=O)Nc1ccc(OC(F)F)c(Cl)c1 (stereo not shown),-2.68
14,CC(C)NS(=O)(=O)c1ccc(CCC(=O)N2CCc3ccccc3C2)cc1,-11.9
15,COc1ccc2c(c1)c(C(=O)O)c(C)n2C(C)C,13.3
16,Cn1c(N)c(C(=O)COC(=O)c2ccc([N+](=O)[O-])o2)c(=O)n(C)c1=O,-34.6
17,CC(C)c1ccc(NC2CCCN(C(=O)c3n[nH]c4c3CCC4)C2)cc1 (stereo not shown),5.38
18,CCCC(=O)Nc1ccccc1N1CCN(C(=O)C(C)C)CC1,11.4
19,CCOC(=O)c1c(NC(=O)CN2CCN(C(=O)c3ccco3)CC2)sc(C)c1C,-8.41
20,CCN(CC)CCNC(=O)c1cc2c(-c3ccc(Cl)cc3)nn(C)c2s1,-69.6
21,COc1ccc(-n2c3c(cc(C#N)c2=O)C(=O)CCC3)cc1,29.1

row,SMILES,"hERG current change (%, negative = inhibition) at 10uM [%]"
1,CCNC(=O)CC1C(=O)N(c2ccccc2)C(=O)N1CCC(C)C (stereo not shown),5.26
2,Cc1ccc(SC(C)C(=O)NCc2cccnc2)cc1 (stereo not shown),5.44
3,COc1cc(/C=N/Nc2nc(N3CCCC3)nc(N3CCCC3)n2)ccc1O,-37.7
4,COCCNC(=O)c1c(N)n(-c2cccc(C)c2)c2nc3ccccc3nc12,-24.7
5,COc1ccc(C2c3c(ncn(CCCN4CCOCC4)c3=N)Oc3ccc4ccccc4c32)cc1OC (stereo not shown),-51.3
6,C=CCn1c(SC)nc2sc3c(c2c1=O)CCc1ccccc1-3,10.3
7,O=C(CSc1nnc(NC2CCCCC2)s1)NC1CCS(=O)(=O)C1 (stereo not shown),-0.507
8,CCS(=O)(=O)C1=NSC2=NC(=O)/C(=C\c3ccc(OC(=O)c4ccco4)c(OC)c3)C(=N)N21,8.51
9,CCN(CC)c1ccc2cc(C(=O)NCc3ccc(F)cc3)c(=N)oc2c1,-23.4
10,Cc1cccc(NC(=O)C2CCN(c3ncnc4c3nc3n4CCCCC3)CC2)n1,-29.5
11,O=C(NC1CCCc2c1cnn2-c1cc(F)cc(F)c1)c1ccncc1 (stereo not shown),-64.1
12,Nc1ccccc1Cl,10.3
13,N=c1c(C(=O)NC2CCCC2)cc2c(=O)n3ccccc3nc2n1CCCN1CCOCC1,-78.2
14,CC(C)CC(c1nnnn1CCc1ccccc1)N1CCN(C(=O)c2ccco2)CC1 (stereo not shown),-46.6
15,Cn1c(OCc2ccc3c(c2)OCO3)nc2c1c(=O)n(Cc1cccc(Cl)c1)c(=O)n2C,-0.643
16,COc1ccc(CN(CC2CCC(C(=O)O)CC2)C(=S)Nc2cc(C)cc(C)c2)cc1 (stereo not shown),19.6
17,CCOC(=O)C1CCCN(S(=O)(=O)c2ccc3c(c2)NC(=O)CO3)C1 (stereo not shown),-1.47
18,Cn1cnc([N+](=O)[O-])c1Sc1ccc([N+](=O)[O-])cc1,-62.1
19,O=[N+]([O-])c1ccc(Oc2cccc3cccnc23)c(Cl)c1,-15.4
20,Cc1noc(C)c1CSCC(=O)N(CCC(C)C)c1c(N)n(Cc2ccccc2)c(=O)[nH]c1=O,21.4
21,CCc1nc(N2CCN(C(=O)c3ccco3)CC2)c(C#N)c2c1COC(C)(C)C2,-52.1

row,SMILES,"hERG current change (%, negative = inhibition) at 10uM [%]"
1,NC(=O)c1ccc[n+](CC(=O)c2ccc(NC(=O)c3ccccc3)cc2)c1.[Br-],27.1
2,CC(=O)c1cccc(OCC(O)CN2CCN(C(=O)c3ccco3)CC2)c1 (stereo not shown),-2.19
3,COc1ccc2cc1Oc1ccc(cc1)C[C@H]1c3cc(c(OC)cc3CCN1C)Oc1c(OC)c(OC)cc3c1[C@@H](C2)N(C)CC3,-57.4
4,O=[N+]([O-])c1cccnc1Sc1ccc(Cl)cc1,-11
5,Cc1ccc(-c2noc(CN3CCN(C(c4ccccc4)c4ccccc4)CC3)n2)cc1,7.84
6,Nc1nnc(SCC(=O)NNC(=O)c2ccc(Cl)cc2)s1,-0.0303
7,Cc1cc(Cl)c(S(=O)(=O)N/N=C/c2ccc3c(c2)OCO3)c(Cl)c1,2.77
8,O=C(CSc1nc(=O)n2ccccc2n1)N1CCC(Cc2ccccc2)CC1,-58.1
9,Cc1[nH]n(-c2ccccc2)c(=O)c1C=NCc1ccco1,-10.7
10,COc1ccc(-c2csc(N(CCCN(C)C)C(=O)c3ccccc3F)n2)cc1.Cl,-35.3
11,Cn1c(C(=O)NCCC2=CCCCC2)cc2c(=O)n3ccccc3nc21,19.7
12,COc1cccc2c1Oc1ncccc1N(C(=O)CCC(=O)NCc1cccc(C)c1)C2,-23.5
13,COc1cccc(NC(=O)c2ccc3c(c2)CCN3S(C)(=O)=O)c1,3.4
14,COc1cc(C(=O)N/N=C/c2ccc(OC)c(CN3CCN(c4ccc(F)cc4)CC3)c2)ccc1O,-75.3
15,CC(C)(C)C(=O)N1N=C(c2ccc(NS(C)(=O)=O)cc2)CC1c1cccs1 (stereo not shown),-18.6
16,O=C(CCN1C(=O)c2ccccc2C1=O)NCCCn1ccnc1,11.3
17,COCC1CCN(Cc2nc(-c3ccc4c(c3)OCO4)no2)C1 (stereo not shown),-17.1
18,O=C(NNS(=O)(=O)c1ccc([N+](=O)[O-])cc1)c1ccc([N+](=O)[O-])cc1,28.6
19,CCCc1nc(N)nc2c1C(=O)CC(C)(C)C2,-4.47
20,COc1ccc(/C=N/OC(=O)Nc2ccccc2)cc1[N+](=O)[O-],-58.4
21,O=C(O)c1ccc2c(c1)S(=O)(=O)c1ccccc1C2=O,17

row,SMILES,"hERG current change (%, negative = inhibition) at 10uM [%]"
1,O=C(COc1ccc([N+](=O)[O-])cc1)NCCc1nc2ccccc2[nH]1,-56.7
2,O=C(N/N=C/c1ccco1)c1cc(C2CC2)nc2ccccc12,4.56
3,Cc1nc(SCC(=O)N2CCOCC2)c2c(=O)n(C)c(=O)n(C)c2n1,0.699
4,CC(=O)N1CCN(CC(=O)Nc2ccccc2Sc2ccc(Cl)cc2)CC1,-78
5,COc1ccc(-c2csc(-c3ccccc3)n2)c(OC)c1,29.1
6,O=C(O)c1cccc(CSc2nc(-c3ccc(Cl)cc3)cc(C(F)(F)F)n2)c1,-0.199
7,Cl.OC(COc1ccc(Br)cc1)CN1CCC(Cc2ccccc2)CC1 (stereo not shown),-85.9
8,Cn1c(-c2ccccc2)cnc1NCc1cc(Cl)ccc1O,19.9
9,CCCCC(=O)N1CCN(c2nc3ccc(OCC)cc3s2)CC1,-35.5
10,O=C1Nc2ccc(S(=O)(=O)N3CCCC3)c3cccc1c23,-7.57
11,Cl.NS(=O)(=O)c1cccc(N2CCNCC2)c1,11.7
12,Cc1ccc(-c2c[n+](CC(=O)Nc3ccccc3C)c3n2CCC3)cc1.[Cl-],-5.42
13,Cc1onc(-c2c(F)cccc2Cl)c1C(=O)Nc1cccc2nsnc12,-20.6
14,O=C(/C=C/c1ccc(F)cc1)NCCCN1CCN(CCCNC(=O)/C=C/c2ccc(F)cc2)CC1,-73.2
15,COc1ccc(C=C(C#N)C#N)c(CSc2ccccn2)c1,1.19
16,COc1ccc(/C=C(\NC(=O)c2ccc(C)cc2)C(=O)NCCN2CCOCC2)cc1,-64.6
17,CCOC(=O)N1CCC(NC(=O)CSCc2nc(-c3cccc(OC)c3)oc2C)CC1,-17.6
18,CCOc1ccccc1CN1CCN(Cc2cccc3nonc23)CC1CCO (stereo not shown),-73.3
19,Cc1ccc(N2C(=O)CC(C)CC2=O)cc1,21.2
